# According to PubChem BioAssay (EPA / NIEHS):
# Calls of active or inactive are those of the source. How the source made its calls: active means hit-call score of the fitted dose curve at least 0.9, where 1 is the maximum; inactive means score below 0.9.
# Legend:
# [1] = molecular target: CCAAT/enhancer-binding protein beta (Homo sapiens) (UniProt P17676); experiment: ATG_C_EBP_CIS: Attagene CIS-FACTORIAL HepG2 Assay for human CCAAT/Enhancer Binding Protein (C/EBP) beta (AID 2282927); conditions: HepG2 Attagene cis-factorial transcription factor reporter; actives raise or lower the signal
# In short: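 Chemical-treated HepG2 cells (24 h) bearing cis-regulated reporter constructs were processed for total RNA, then reverse transcription, PCR amplification, fluorescent primer extension and fragment analysis; gain- and loss-of-signal were fitted against DMSO.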
# [2] = ATG_CMV_CIS: Attagene CIS-FACTORIAL HepG2 Assay for human CMV (Internal Marker) (AID 2282928); conditions: HepG2 CMV promoter reporter, transcription factor profiling; actives raise or lower the signal;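 further: endpoint acts as a background internal control marker rather than a target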
# In short: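 24 h chemical treatment, HepG2 with transient multi-reporter transfection; RNA → oligo(dT) RT → PCR → 6-FAM extension → HpaI digest → CE fluorescence. Bidirectional fit, DMSO negative control.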
# [3] = ATG_DR4_LXR_CIS: Attagene CIS-FACTORIAL HepG2 Assay for human Liver X Receptor (LXR), DR4 submotif (AID 2282929); conditions: HepG2 Attagene DR4 cis-reporter, mRNA transcription; AC50: actives raise or lower the signal unless noted; outcome: actives raise or lower the signal unless noted
# In short: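 Measures endogenous transcription factor activity via a DR4-driven reporter transcript in human HepG2 cells. Compounds incubated 24 h; mRNA quantified by RT-PCR and capillary electrophoresis, analysed as gain or loss of signal versus DMSO.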
# [4] = molecular target: Aryl hydrocarbon receptor (Homo sapiens) (UniProt P35869); experiment: ATG_Ahr_CIS: Attagene CIS-FACTORIAL HepG2 Assay for human Aryl Hydrocarbon Receptor (Ahr) (AID 2282930); conditions: HepG2 AhR cis-factorial reporter transcription; actives raise or lower the signal
# In short: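 Following 24 h of chemical dosing, transfected HepG2 liver cells with cis-driven reporter units were lysed for RNA; reporter mRNA was quantified via RT-PCR and capillary electrophoresis, and responses fitted bidirectionally from DMSO.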
# [5] = ATG_AP_1_CIS: Attagene CIS-FACTORIAL HepG2 Assay for human Activator Protein 1 (AP-1) (AID 2282931); conditions: HepG2 Attagene cis-factorial AP-1 reporter mRNA; actives raise or lower the signal
# In short: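 Bidirectional concentration-response fitting against DMSO controls. Underlying signal: reporter mRNA from cis-promoter constructs in transiently transfected HepG2, measured after 24 h by RT-PCR and capillary electrophoresis.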
# [6] = ATG_BRE_CIS: Attagene CIS-FACTORIAL HepG2 Assay for human Bone Morphogenetic Protein (BMP) Response Element (BRE) (AID 2282933); conditions: HepG2 BMP response element reporter, Attagene transcription factor profiling; actives raise or lower the signal
# In short: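 After a 24 h chemical treatment, transiently transfected HepG2 cells were lysed for RNA; reporter transcripts were quantified by fluorescent RT-PCR and capillary electrophoresis, normalised to DMSO.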
# [7] = molecular target: Retinoic acid receptor alpha (Homo sapiens) (UniProt P10276); experiment: ATG_DR5_RAR_CIS: Attagene CIS-FACTORIAL HepG2 Assay for human Retinoic Acid Receptor Alpha (RARE), DR5 submotif (AID 2282934); conditions: HepG2 Attagene cis-factorial RARE DR5 reporter, mRNA; actives raise or lower the signal
# In short: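 Transfected HepG2 reporter cells are exposed to chemicals for 24 h. Then RNA is extracted and the DR5 element reporter transcript is measured by RT-PCR and capillary electrophoresis, with bidirectional curve fitting relative to DMSO.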
# [8] = molecular target: Transcription factor E2F1 (Homo sapiens) (UniProt Q01094); experiment: ATG_E2F_CIS: Attagene CIS-FACTORIAL HepG2 Assay for human E2F Transcription Factor 1 (AID 2282935); conditions: HepG2 Attagene cis-reporter, E2F reporter RNA transcripts; actives raise or lower the signal
# In short: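 First, HepG2 cells were transfected with reporter transcription units. Next, they were dosed for 24 h. Then RNA was isolated, converted to cDNA, PCR-amplified, FAM-labeled, HpaI-digested and analyzed by capillary electrophoresis.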
# [9] = ATG_E_Box_CIS: Attagene CIS-FACTORIAL HepG2 Assay for human Enhancer Box (E-box) (AID 2282936); conditions: HepG2 E-box cis-reporter transcription, actives raise or lower the signal
# In short: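 Endogenous transcription factor activity was sensed in human HepG2 liver cells through transfected cis-promoter reporter units. After 24 h of dosing, total RNA was reverse-transcribed and reporter cDNA resolved by capillary electrophoresis.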
# [10] = ATG_EGR_CIS: Attagene CIS-FACTORIAL HepG2 Assay for human Early Growth Response 1 (EGR1) (AID 2282938); conditions: HepG2 Attagene CIS-FACTORIAL EGR reporter mRNA; actives raise or lower the signal
# In short: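 Cell-based multiplex transcription assay: HepG2 carrying transfected cis-element reporter units, 24 h chemical treatment. Fluorescence from capillary electrophoresis of RT-PCR products gives mRNA levels; fitting is bidirectional relative to DMSO.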
# [11] = ATG_M_19_CIS: Attagene CIS-FACTORIAL HepG2 Assay for M19 Transcription Factor (Internal Marker) (AID 2282939); conditions: HepG2 Attagene CIS-FACTORIAL M19 internal marker reporter; actives raise or lower the signal
# In short: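 In this multiplexed cell assay, transiently transfected HepG2 reporter units report endogenous transcription-factor activity; after 24 hours of treatment, labelled reporter cDNA fragments are quantified by capillary electrophoresis and fitted bidirectionally against DMSO.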
# [12] = ATG_ERE_CIS: Attagene CIS-FACTORIAL HepG2 Assay for Estrogen Response Element (ERE) (AID 2282940); conditions: HepG2 ERE cis-reporter, Attagene RNA transcript; actives raise or lower the signal
# In short: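 Measuring endogenous transcription factor output, the assay doses transfected HepG2 cells for 24 hours and quantifies reporter transcripts by fluorescent RT-PCR and capillary electrophoresis, with DMSO as baseline.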
# [13] = ATG_Ets_CIS: Attagene CIS-FACTORIAL HepG2 Assay for human Erythroblast Transformation Specific (ETS) (AID 2282941); conditions: HepG2 ETS cis-reporter transcription; AC50: actives raise or lower the signal unless noted; outcome: actives raise or lower the signal unless noted
# In short: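 Cis-regulated reporter mRNA induction in HepG2 (transient transfection), 24 h exposure, RT-PCR plus capillary electrophoresis detection; DMSO serves as negative control and baseline.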
# [14] = molecular target: Hepatocyte nuclear factor 3-beta (Homo sapiens) (UniProt Q9Y261); experiment: ATG_FoxA2_CIS: Attagene CIS-FACTORIAL HepG2 Assay for human Forkhead box A2 (FOXA2) (AID 2282942); conditions: HepG2 cis-reporter transcription factor activity, 24 h; actives raise or lower the signal
# In short: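 In transiently transfected human HepG2 cells, promoter-driven reporter mRNA levels after 24 h chemical exposure are determined via RT-PCR with capillary electrophoresis. DMSO serves as baseline for bidirectional fitting.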
# [15] = ATG_GATA_CIS: Attagene CIS-FACTORIAL HepG2 Assay for human GATA Binding Protein (AID 2282944); conditions: HepG2 GATA cis-element reporter, Attagene multiplex mRNA; actives raise or lower the signal
# In short: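 Measures endogenous transcription factor-driven reporter mRNA in HepG2 cells transiently carrying cis-regulated constructs. 24 h dosing; RNA via oligo(dT) reverse transcription, PCR, HpaI digestion, capillary electrophoresis; fitted relative to DMSO.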
# [16] = ATG_GLI_CIS: Attagene CIS-FACTORIAL HepG2 Assay for human Zinc Finger Protein GLI1 (AID 2282945); conditions: HepG2, Attagene cis-factorial reporter mRNA, GLI element; actives raise or lower the signal
# In short: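 HepG2 cells transiently transfected with cis-promoter multiplexed reporter units report endogenous transcription factor activity. After 24 h chemical exposure, reporter mRNA was quantified by RT-PCR, 6-FAM labelling, HpaI digestion and capillary electrophoresis, with bidirectional fitting against DMSO.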
# [17] = molecular target: Bile acid receptor (Homo sapiens) (UniProt Q96RI1); experiment: ATG_IR1_CIS: Attagene CIS-FACTORIAL HepG2 Assay for human Nuclear Receptor Subfamily 1 Group H Member 4 (NR1H4), IR1 submotif (AID 2282946); conditions: IR1 reporter transcription, actives raise or lower the signal
# In short: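 Readout: reporter transcript levels by RT-PCR with fluorescent capillary electrophoresis, from HepG2 cells transiently transfected with multiplexed cis-regulated reporters and dosed 24 h. Gain- or loss-of-signal fitted versus DMSO negative control.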
# [18] = ATG_AP_2_CIS: Attagene CIS-FACTORIAL HepG2 Assay for human Activator Protein 2 (AP-2) (AID 2282932); conditions: HepG2 AP-2 cis-reporter, Attagene transcription factor profiling; AC50: actives raise or lower the signal unless noted; outcome: actives raise or lower the signal unless noted
# In short: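 Cells (HepG2) transfected with promoter-driven reporter constructs, treated 24 h. Total RNA reverse-transcribed, reporter cDNA PCR-amplified, FAM-labelled by primer extension, digested, resolved by capillary electrophoresis. Activity fitted both directions versus DMSO.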
# [19] = ATG_M_61_CIS: Attagene CIS-FACTORIAL HepG2 Assay for M61 Transcription Factor (Internal Marker) (AID 2282937); conditions: HepG2 Attagene CIS-FACTORIAL M61 internal marker reporter; actives raise or lower the signal
# In short: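 Fluorescence from labelled cDNA fragments, separated by capillary electrophoresis, quantifies reporter induction. HepG2 cells bearing transiently transfected cis-promoter MRTUs were incubated with test chemical for 24 h; DMSO defined baseline for gain/loss fitting.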
# [20] = ATG_FoxO_CIS: Attagene CIS-FACTORIAL HepG2 Assay for human Forkhead box O (FoxO) (AID 2282943); conditions: HepG2 Attagene cis-reporter, FoxO element, mRNA; actives raise or lower the signal
# In short: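 24 h chemical exposure, HepG2 with transient cis-MRTU transfection. RNA extraction, oligo(dT) RT, reporter-specific PCR, primer-extension labelling, HpaI digestion, CE fragment analysis; bidirectional fit, DMSO baseline.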
# Sequence of Aryl hydrocarbon receptor (Homo sapiens) (P35869 whole entry, looked up): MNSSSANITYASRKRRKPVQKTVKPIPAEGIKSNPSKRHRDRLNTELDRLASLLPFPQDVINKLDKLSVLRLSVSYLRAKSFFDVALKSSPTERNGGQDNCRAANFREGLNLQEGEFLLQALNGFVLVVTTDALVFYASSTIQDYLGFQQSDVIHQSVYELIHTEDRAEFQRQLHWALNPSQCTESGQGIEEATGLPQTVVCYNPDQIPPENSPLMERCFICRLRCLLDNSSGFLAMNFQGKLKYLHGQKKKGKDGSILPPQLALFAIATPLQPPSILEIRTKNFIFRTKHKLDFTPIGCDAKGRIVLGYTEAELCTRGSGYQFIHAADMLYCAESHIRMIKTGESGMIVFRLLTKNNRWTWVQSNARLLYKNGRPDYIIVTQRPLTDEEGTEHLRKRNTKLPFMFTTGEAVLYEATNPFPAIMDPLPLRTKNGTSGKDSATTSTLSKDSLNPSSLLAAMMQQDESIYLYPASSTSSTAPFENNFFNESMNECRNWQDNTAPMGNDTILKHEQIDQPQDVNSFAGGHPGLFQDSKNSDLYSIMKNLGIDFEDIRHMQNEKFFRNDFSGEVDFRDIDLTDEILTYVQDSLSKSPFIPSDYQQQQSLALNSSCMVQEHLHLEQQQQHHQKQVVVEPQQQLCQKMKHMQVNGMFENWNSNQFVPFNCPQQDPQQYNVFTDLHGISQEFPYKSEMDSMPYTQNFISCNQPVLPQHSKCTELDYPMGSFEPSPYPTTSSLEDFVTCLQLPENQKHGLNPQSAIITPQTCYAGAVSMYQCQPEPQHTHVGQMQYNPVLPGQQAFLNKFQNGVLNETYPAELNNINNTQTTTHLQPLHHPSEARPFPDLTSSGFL
# Sequence of CCAAT/enhancer-binding protein beta (Homo sapiens) (P17676 whole entry, looked up, the tested form may be a part): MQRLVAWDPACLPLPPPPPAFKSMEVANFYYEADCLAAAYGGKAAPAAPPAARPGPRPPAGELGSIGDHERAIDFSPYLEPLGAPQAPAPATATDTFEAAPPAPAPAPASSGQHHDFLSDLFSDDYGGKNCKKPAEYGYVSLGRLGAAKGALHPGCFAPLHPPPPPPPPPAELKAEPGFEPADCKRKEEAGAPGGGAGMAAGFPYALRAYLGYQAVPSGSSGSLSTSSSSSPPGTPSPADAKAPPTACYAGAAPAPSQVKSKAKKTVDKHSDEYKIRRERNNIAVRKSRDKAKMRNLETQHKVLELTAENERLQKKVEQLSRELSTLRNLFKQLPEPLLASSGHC
# Sequence of Retinoic acid receptor alpha (Homo sapiens) (P10276 whole entry, looked up): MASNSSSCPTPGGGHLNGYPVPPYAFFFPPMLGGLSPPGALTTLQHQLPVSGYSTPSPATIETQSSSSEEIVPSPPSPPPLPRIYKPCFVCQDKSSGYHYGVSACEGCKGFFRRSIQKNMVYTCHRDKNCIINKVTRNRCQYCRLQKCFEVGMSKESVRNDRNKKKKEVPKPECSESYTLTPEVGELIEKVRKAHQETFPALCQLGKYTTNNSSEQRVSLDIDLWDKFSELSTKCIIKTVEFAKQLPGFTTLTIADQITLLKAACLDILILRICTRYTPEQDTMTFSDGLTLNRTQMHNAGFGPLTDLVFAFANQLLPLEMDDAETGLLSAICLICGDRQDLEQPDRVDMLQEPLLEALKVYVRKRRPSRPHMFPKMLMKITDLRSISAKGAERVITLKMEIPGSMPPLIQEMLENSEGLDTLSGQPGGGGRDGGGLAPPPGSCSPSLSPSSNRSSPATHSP
# Sequence of Bile acid receptor (Homo sapiens) (Q96RI1 whole entry, looked up): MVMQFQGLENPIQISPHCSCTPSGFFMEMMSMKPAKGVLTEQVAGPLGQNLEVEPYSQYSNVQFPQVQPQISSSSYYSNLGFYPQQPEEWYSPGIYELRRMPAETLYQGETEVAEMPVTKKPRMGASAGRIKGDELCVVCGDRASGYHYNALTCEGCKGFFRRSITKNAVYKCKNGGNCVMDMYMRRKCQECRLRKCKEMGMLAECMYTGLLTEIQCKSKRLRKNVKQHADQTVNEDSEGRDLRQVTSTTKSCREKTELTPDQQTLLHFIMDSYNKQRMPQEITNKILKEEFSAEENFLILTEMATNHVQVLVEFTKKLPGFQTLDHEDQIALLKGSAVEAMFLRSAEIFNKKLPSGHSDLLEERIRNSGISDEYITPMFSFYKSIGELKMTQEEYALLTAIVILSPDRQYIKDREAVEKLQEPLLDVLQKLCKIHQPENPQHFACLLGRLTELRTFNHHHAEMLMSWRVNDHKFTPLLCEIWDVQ
# Sequence of Hepatocyte nuclear factor 3-beta (Homo sapiens) (Q9Y261 whole entry, looked up): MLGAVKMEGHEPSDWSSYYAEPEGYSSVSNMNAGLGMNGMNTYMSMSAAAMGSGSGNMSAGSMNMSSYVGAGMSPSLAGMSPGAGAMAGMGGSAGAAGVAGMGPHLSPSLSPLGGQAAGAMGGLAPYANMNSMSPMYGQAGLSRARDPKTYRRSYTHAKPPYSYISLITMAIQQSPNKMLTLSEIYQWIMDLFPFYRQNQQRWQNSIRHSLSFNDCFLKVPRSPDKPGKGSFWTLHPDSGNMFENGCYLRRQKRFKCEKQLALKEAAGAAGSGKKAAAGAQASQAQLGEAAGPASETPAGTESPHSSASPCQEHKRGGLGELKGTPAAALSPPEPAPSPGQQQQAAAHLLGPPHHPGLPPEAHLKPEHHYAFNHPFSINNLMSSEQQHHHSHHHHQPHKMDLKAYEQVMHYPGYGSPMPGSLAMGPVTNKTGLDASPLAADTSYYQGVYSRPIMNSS
# Sequence of Transcription factor E2F1 (Homo sapiens) (Q01094 whole entry, looked up): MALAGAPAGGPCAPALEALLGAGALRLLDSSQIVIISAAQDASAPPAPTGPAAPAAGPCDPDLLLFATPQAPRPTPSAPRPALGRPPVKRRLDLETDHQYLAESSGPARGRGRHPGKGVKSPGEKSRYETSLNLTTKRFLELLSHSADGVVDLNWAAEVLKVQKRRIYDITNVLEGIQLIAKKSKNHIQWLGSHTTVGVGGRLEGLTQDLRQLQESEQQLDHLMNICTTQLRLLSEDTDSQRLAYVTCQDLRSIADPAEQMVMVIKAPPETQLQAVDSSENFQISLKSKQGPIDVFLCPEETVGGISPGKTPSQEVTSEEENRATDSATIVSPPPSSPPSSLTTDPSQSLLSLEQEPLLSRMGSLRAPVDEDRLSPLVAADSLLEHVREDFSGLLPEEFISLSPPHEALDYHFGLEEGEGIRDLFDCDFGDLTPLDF
compound,measurement,setting,value
O=P(O)(O)CCC(F)(F)C(F)(F)C(F)(F)C(F)(F)C(F)(F)C(F)(F)C(F)(F)C(F)(F)F,outcome,[1],inactive
same,outcome,[2],inactive
same,outcome,[3],inactive
same,outcome,[4],inactive
same,outcome,[5],inactive
same,outcome,[6],inactive
same,outcome,[7],inactive
same,outcome,[8],inactive
same,outcome,[9],inactive
same,outcome,[10],inactive
same,outcome,[11],inactive
same,outcome,[12],inactive
same,outcome,[13],inactive
same,outcome,[14],inactive
same,outcome,[15],inactive
same,outcome,[16],inactive
same,outcome,[17],inactive
Oc1cccc2c(O)cccc12,outcome,[1],inactive
same,AC50,[2],64.5 µM (active)
same,outcome,[3],inactive
same,AC50,[4],578 nM (active)
same,outcome,[5],inactive
same,outcome,[18],inactive
same,outcome,[6],inactive
same,AC50,[9],27.3 µM (active)
same,outcome,[19],inactive
same,outcome,[10],inactive
same,AC50,[12],12.3 µM (active)
same,outcome,[13],inactive
same,AC50,[14],85.9 nM (active)
same,outcome,[20],inactive
same,outcome,[16],inactive
same,outcome,[17],inactive
COC(=O)C(F)(F)C(F)(F)C(F)(F)C(F)(F)C(F)(F)F,outcome,[1],inactive
same,outcome,[2],inactive
same,outcome,[3],inactive
same,outcome,[5],inactive
same,outcome,[18],inactive
same,outcome,[6],inactive
same,outcome,[7],inactive
same,outcome,[8],inactive
same,outcome,[9],inactive
same,outcome,[19],inactive
same,outcome,[10],inactive
same,outcome,[11],inactive
same,outcome,[12],inactive
same,outcome,[13],inactive
same,outcome,[14],inactive
same,outcome,[20],inactive
same,outcome,[15],inactive
same,outcome,[16],inactive
same,outcome,[17],inactive
